Calls of active or inactive are those of the source. The rule behind the calls is not given here.

Consider 20 compounds from PubChem BioAssay.

Assay [1] can be described thus: kinase inhibitors against Plasmodium liver-stage infection, cell-based, known kinase inhibitor set, luminescence, hepatoma host viability (AID 624392).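 Note: infected cells incubated roughly two days before readout.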 The following applies: Plasmodium liver stage in hepatoma cells, luciferase luminescence, concentration not given here; liver cell % of control: measured here: host liver cell viability; parasite % of control: stronger effect = lower value.

A short description of assay [2]: modulators of glucocorticoid suppression of NF-kB, cell-based, luciferase, IL-1B stimulus, dexamethasone (AID 624486).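 For percent of negative control (+Dex): 100% = mean signal of vehicle control wells on the plate.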 Conditions: NF-kB luciferase reporter, IL-1B + dexamethasone, luminescence; percent of negative control (+Dex): actives lie on both sides, concentration not given here; z-score: measured here: IL-1B alone, no Dex.
The target in assay [3] is Cellular tumor antigen p53 (Homo sapiens) (UniProt P04637). In words: kinase inhibitors altering GFP-p53 stability in HPV16-positive cells, imaging, known kinase inhibitor set, EGFP/DsRed ratio (AID 1053116).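 Note: cells exposed to compounds for 24 h at 37 °C before reading.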 Conditions: stronger effect = higher value; EGFP object count: measured here: GFP-p53 positive objects count.
The nature of assay [4]: IRF3 reporter activation in THP-1 macrophages, cell-based, PMA-stimulated THP-1, luminescence (AID 1053176). Conditions: PMA-differentiated THP-1, IRF3 reporter luminescence; stronger effect = higher value.

Sequence of Cellular tumor antigen p53 (Homo sapiens) (P04637 whole entry, looked up): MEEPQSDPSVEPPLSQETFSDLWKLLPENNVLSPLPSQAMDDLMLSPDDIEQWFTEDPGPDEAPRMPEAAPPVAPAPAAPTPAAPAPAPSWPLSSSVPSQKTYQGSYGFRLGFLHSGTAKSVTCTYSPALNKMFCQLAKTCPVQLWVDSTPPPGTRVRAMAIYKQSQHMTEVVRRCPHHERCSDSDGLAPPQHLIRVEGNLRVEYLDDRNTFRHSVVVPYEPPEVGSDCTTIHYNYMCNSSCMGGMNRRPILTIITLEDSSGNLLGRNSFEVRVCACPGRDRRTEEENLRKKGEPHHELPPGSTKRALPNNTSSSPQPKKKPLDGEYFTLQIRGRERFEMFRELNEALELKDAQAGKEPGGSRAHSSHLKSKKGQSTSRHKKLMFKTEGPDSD

With `O=C1NC(=NCCc2ccc(Cl)cc2)SC1=Cc1ccc2ncccc2c1`, in assay [1], the liver cell % of control was 108% and the parasite % of control is 53.8% (inactive). In assay [2], the percent of negative control (+Dex) was 95% (inactive) and the z-score came to 0.425. Besides, in assay [3], the EGFP object count was found to be 6.5 and the EGFP/DsRed ratio is 0.259 (inactive). The fraction signal in assay [4] was -0.0075 (inactive).

Turning to `Cn1cc(C2=C(c3c4n(c5ccccc35)CCN(C(N)=S)C4)C(=O)NC2=O)c2ccccc21`, in assay [1], the liver cell % of control was determined as 94.5% and the parasite % of control is 22.4% (inactive). For the same compound, in assay [2], the percent of negative control (+Dex) is 110% (inactive) and the z-score is -0.965. In assay [3], the EGFP object count was determined as 36.5 and the EGFP/DsRed ratio was 0.211 (inactive). Besides, the fraction signal in assay [4] was -0.007 (inactive).

In the case of `Cn1c(=O)c(Sc2ccccc2F)cc2cnc(NC3CCOCC3)nc21`, in assay [1], the liver cell % of control stood at 103% and the parasite % of control was 68.5% (inactive). In addition, in assay [2], the percent of negative control (+Dex) is 107% (inactive) and the z-score worked out at 0.685. In addition, in assay [3], the EGFP object count worked out at 2 and the EGFP/DsRed ratio is 0.0407 (inactive). Further, the fraction signal in assay [4] is -0.0075 (inactive).

In the case of `Cn1cc(C2=C(c3c[nH]c4ccccc34)C(=O)NC2=O)c2ccccc21`, in assay [1], the liver cell % of control was found to be 85.3% and the parasite % of control is 60.7% (inactive). Moreover, in assay [2], the percent of negative control (+Dex) is 101% (inactive) and the z-score is -1.61. Besides, in assay [3], the EGFP object count is 73 and the EGFP/DsRed ratio was 0.286 (inactive). Moreover, the fraction signal in assay [4] was 0.0015 (inactive).

On to `O=C1NC(=NCc2cccs2)OC1=Cc1ccc2ncccc2c1`, for which, in assay [1], the liver cell % of control is 113% and the parasite % of control is 64.9% (inactive). Also, in assay [2], the percent of negative control (+Dex) was 55% (active) and the z-score was -4.77. Moreover, in assay [3], the EGFP object count was 3.5 and the EGFP/DsRed ratio was 0.0818 (inactive). The fraction signal in assay [4] is -0.0135 (inactive).

Regarding `Cn1cc(C2=C(c3cccc(OCC(O)CO)c3)C(=O)NC2=O)c2cc(F)ccc21` (stereo not given), in assay [1], the liver cell % of control turned out to be 125% and the parasite % of control was 31.6% (inactive). Moreover, in assay [2], the percent of negative control (+Dex) was 97% (inactive) and the z-score turned out to be 0.67. Also, in assay [3], the EGFP object count worked out at 8 and the EGFP/DsRed ratio was 0.21 (inactive). Moreover, the fraction signal in assay [4] is -0.0075 (inactive).

For the compound `Nc1c(C(=O)c2cccc(-c3ccncc3)c2)cnn1-c1ccc(F)cc1`, in assay [1], the liver cell % of control came to 101% and the parasite % of control is 36.5% (inactive). Also, in assay [2], the percent of negative control (+Dex) is 95.5% (inactive) and the z-score was found to be 0.895. In assay [3], the EGFP object count is 2 and the EGFP/DsRed ratio was 0.219 (inactive). Besides, in assay [4], the fraction signal is -0.003 (inactive).

Turning to `COc1ccc2c(C3=C(c4cn(C)c5ccccc45)C(=O)NC3=O)cn(C)c2c1`, in assay [1], the liver cell % of control was 79.3% and the parasite % of control was 31.4% (inactive). In assay [2], the percent of negative control (+Dex) was 113% (inactive) and the z-score is -1.48. Also, in assay [3], the EGFP object count is 66 and the EGFP/DsRed ratio is 0.456 (inactive). Also, the fraction signal in assay [4] is -0.007 (inactive).

As to `Fc1ccc(-c2c(-c3ccncc3)[nH]c3cccnc23)cc1`, in assay [1], the liver cell % of control came to 141% and the parasite % of control was 1.58% (active). For the same compound, in assay [2], the percent of negative control (+Dex) was 95% (inactive) and the z-score stood at 0.075. For the same compound, in assay [3], the EGFP object count was 6 and the EGFP/DsRed ratio is 0.15 (inactive). The fraction signal in assay [4] is -0.0095 (inactive).

As for `Cn1cc(C2=C(c3cn(CCO)c4ccccc34)C(=O)NC2=O)c2ccccc21`, in assay [1], the liver cell % of control stood at 89.7% and the parasite % of control is 54.6% (inactive). In addition, in assay [2], the percent of negative control (+Dex) is 124% (inactive) and the z-score is -1.11. Besides, in assay [3], the EGFP object count was determined as 25 and the EGFP/DsRed ratio was 0.285 (inactive). Further, in assay [4], the fraction signal was -0.0245 (inactive).

For `O=C1NC(O)C(c2c[nH]c3ccccc23)=C1c1c[nH]c2ccccc12` (stereo not given), in assay [1], the liver cell % of control is 141% and the parasite % of control is 47.1% (inactive). In assay [2], the percent of negative control (+Dex) is 93% (inactive) and the z-score came to 0.455. Moreover, in assay [3], the EGFP object count was determined as 4 and the EGFP/DsRed ratio was 0.15 (inactive). Moreover, the fraction signal in assay [4] is 0.001 (inactive).

On to `COc1cc(F)c(F)cc1C(=O)c1cnc(NC2CCN(S(C)(=O)=O)CC2)nc1N`, for which, in assay [1], the liver cell % of control was 107% and the parasite % of control is 392% (inactive). Besides, in assay [2], the percent of negative control (+Dex) is 79% (inactive) and the z-score is -1.08. Besides, in assay [3], the EGFP object count stood at 1 and the EGFP/DsRed ratio is 0.11 (inactive). The fraction signal in assay [4] was -0.003 (inactive).

With `Cn1c(=O)c(Oc2ccc(F)cc2)cc2cnc(NC3CCOCC3)nc21`, in assay [1], the liver cell % of control was found to be 106% and the parasite % of control was 64.1% (inactive). In addition, in assay [2], the percent of negative control (+Dex) was 104% (inactive) and the z-score came out at 0.86. Further, in assay [3], the EGFP object count worked out at 3.5 and the EGFP/DsRed ratio is 0.251 (inactive). For the same compound, the fraction signal in assay [4] was -0.0055 (inactive).

Regarding `CC(C)c1[nH]nc2c1N=C(c1ccccc1Cl)c1cc([N+](=O)[O-])ccc1N2`, in assay [1], the liver cell % of control was found to be 105% and the parasite % of control was 61.2% (inactive). Besides, in assay [2], the percent of negative control (+Dex) is 108% (inactive) and the z-score is 0.05. Also, in assay [3], the EGFP object count is 50.5 and the EGFP/DsRed ratio is 1.11 (active). The fraction signal in assay [4] was -0.0115 (inactive).

`Nc1c(C(=O)c2cccc(C#CCN3CCCCC3)c2)cnn1-c1ccc(F)cc1`: in assay [1], the liver cell % of control came out at 91.6% and the parasite % of control was 50.5% (inactive). In addition, in assay [2], the percent of negative control (+Dex) is 101% (inactive) and the z-score is 0.935. For the same compound, in assay [3], the EGFP object count worked out at 1.5 and the EGFP/DsRed ratio is 0.0667 (inactive). The fraction signal in assay [4] is 0.0075 (inactive).

With `Cn1c(=O)c(Oc2ccc(F)cc2F)cc2cnc(NC3CCS(=O)(=O)CC3)nc21`, in assay [1], the liver cell % of control was determined as 106% and the parasite % of control is 43.3% (inactive). Also, in assay [2], the percent of negative control (+Dex) was 97.5% (inactive) and the z-score came out at 0.51. Moreover, in assay [3], the EGFP object count was 5 and the EGFP/DsRed ratio is 0.324 (inactive). Further, the fraction signal in assay [4] was 0.001 (inactive).

With `Cn1cc(C2=C(c3cn(CCSC(=N)N)c4ccccc34)C(=O)NC2=O)c2ccccc21`, in assay [1], the liver cell % of control worked out at 92.2% and the parasite % of control was 26.4% (inactive). In assay [2], the percent of negative control (+Dex) was 96.5% (inactive) and the z-score stood at 0.445. Also, in assay [3], the EGFP object count was determined as 2.5 and the EGFP/DsRed ratio is 0.00335 (inactive). Further, the fraction signal in assay [4] is -0.018 (inactive).

As for `CN1CCN(CC#Cc2cccc(C(=O)c3cnn(-c4ccc(F)cc4)c3N)c2)CC1`, in assay [1], the liver cell % of control was determined as 96.5% and the parasite % of control is 46.3% (inactive). Further, in assay [2], the percent of negative control (+Dex) is 104% (inactive) and the z-score was found to be 0.495. In assay [3], the EGFP object count worked out at 3.5 and the EGFP/DsRed ratio was 0.0523 (inactive). Also, the fraction signal in assay [4] is 0.0015 (inactive).

In the case of `Nc1c(C(=O)c2cccc(C(O)CO)c2)cnn1-c1ccc(F)cc1` (stereo not given), in assay [1], the liver cell % of control was determined as 101% and the parasite % of control is 60.5% (inactive). Also, in assay [2], the percent of negative control (+Dex) was 110% (inactive) and the z-score was 1.48. Further, in assay [3], the EGFP object count stood at 4.5 and the EGFP/DsRed ratio was 0.197 (inactive). In addition, the fraction signal in assay [4] was 0.0035 (inactive).

In the case of `CC(=O)NC(Cc1ccc(OP(=O)(O)O)cc1)C(=O)NC1CCC(=O)N2CCCC(C(=O)NCc3ccc(Cl)cc3)N2C1=O` (stereo not given), in assay [1], the liver cell % of control was determined as 96.1% and the parasite % of control was 45.1% (inactive). In addition, in assay [2], the percent of negative control (+Dex) is 95.5% (inactive) and the z-score was found to be 0.05. Besides, in assay [3], the EGFP object count came out at 3.5 and the EGFP/DsRed ratio was 0.276 (inactive). Further, in assay [4], the fraction signal was -0.003 (inactive).
